Measurements from the supplement of paper PMC11732987, “Enantioselective OTUD7B fragment discovery through chemoproteomics screening and high-throughput optimisation” (Communications Chemistry, 2025).

Target: T1, USP38 (UniProt Q8NB14)
T1 sequence (whole entry): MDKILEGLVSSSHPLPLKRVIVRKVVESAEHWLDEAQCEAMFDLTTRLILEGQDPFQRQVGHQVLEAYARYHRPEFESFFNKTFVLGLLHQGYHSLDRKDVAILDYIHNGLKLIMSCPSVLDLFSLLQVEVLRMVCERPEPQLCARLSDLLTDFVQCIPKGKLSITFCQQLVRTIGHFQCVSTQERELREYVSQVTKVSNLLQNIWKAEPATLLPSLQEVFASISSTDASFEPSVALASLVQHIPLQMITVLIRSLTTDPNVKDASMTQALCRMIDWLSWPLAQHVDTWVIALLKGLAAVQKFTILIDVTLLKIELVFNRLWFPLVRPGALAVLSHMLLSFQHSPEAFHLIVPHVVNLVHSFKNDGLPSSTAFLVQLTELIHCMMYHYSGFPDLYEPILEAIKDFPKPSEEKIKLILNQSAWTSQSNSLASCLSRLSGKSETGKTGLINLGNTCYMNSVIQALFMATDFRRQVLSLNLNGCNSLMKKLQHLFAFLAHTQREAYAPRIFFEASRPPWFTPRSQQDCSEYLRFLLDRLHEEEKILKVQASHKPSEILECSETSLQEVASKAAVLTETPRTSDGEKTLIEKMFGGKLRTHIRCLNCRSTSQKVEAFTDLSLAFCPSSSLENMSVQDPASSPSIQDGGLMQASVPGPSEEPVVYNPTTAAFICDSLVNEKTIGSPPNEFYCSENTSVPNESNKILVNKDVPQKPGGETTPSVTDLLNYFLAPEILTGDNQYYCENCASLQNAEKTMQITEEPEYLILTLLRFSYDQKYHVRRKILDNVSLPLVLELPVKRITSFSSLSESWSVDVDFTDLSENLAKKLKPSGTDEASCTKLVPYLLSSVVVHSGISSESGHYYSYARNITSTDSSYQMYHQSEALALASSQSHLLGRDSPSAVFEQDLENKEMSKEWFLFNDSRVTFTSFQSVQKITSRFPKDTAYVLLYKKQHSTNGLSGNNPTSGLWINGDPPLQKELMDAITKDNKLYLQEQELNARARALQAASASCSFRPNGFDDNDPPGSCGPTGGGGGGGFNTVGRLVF
Assay: log2 ratio of Biotin-Ahx-Ub-VS probe labelling (compound/DMSO); higher = less target engagement, active = hit call of the paper (q ≤ 0.05, log2 ratio ≤ -1)
Settings: treatment time: 3 h
Outline: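 Values are average ratios of compound to vehicle from an unpaired t-test, limited to proteins with at least two unique peptides. HEK293T lysate (495 µg per sample, in Tris/CHAPS/IGEPAL buffer with protease inhibitors) was exposed in triplicate to a concentration series of compound or to vehicle for 3 h, then to Biotin-Ahx-Ub-VS at 0.5 µM final for 1 h. Labelled deubiquitinases were enriched on NeutrAvidin, digested with LysC and trypsin, and analysed by diaPASEF LC-MS/MS. Ratios are given on a log2 scale from Spectronaut label-free protein quantities normalised to the global median.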

Measured: log2 ratio of Biotin-Ahx-Ub-VS probe labelling

O=C(CCl)N[C@@H]1CCCc2ccccc21
inactive: compound concentration: 0.78uM -0.208 | compound concentration: 1.56uM -0.105 | compound concentration: 3.13uM -0.116 | compound concentration: 6.25uM -0.253 | compound concentration: 12.5uM -0.127 | compound concentration: 25uM -0.107 | compound concentration: 50uM -0.0917 | compound concentration: 100uM -0.166 | compound concentration: 200uM -0.233
